Shown are actives, neighbours in structure and some others; about 3% of the full set was active somewhere.
Wnt act = Wnt/beta-catenin pathway activation; Wnt/beta-catenin reporter cell assay, activator, plate reader; activation, % at 9.35 µM; actives 1.2% (n = 300,000); AID 743398; in the data active means activation above about 30%, passing the limit was not always enough; inconclusive means no clear call, values can overlap the other calls;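 further: 0% = neutral control wells and 100% = positive control wells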
MITF act = MITF TRPM1 promoter activation in melanoma cells. actives 0.75% (n = 300,000). SK-MEL-5 TRPM1-promoter luciferase, 24 h; % of positive control, neutral wells = 0. AID 588334. activation, % at 12.5 µM;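 active means mean activation of at least 80% with every replicate also reaching 80%; inconclusive means mean reaches 80% but some replicate falls short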;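 further: 0% = neutral control wells and 100% = parthenolide positive control wells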
Vif imaging = HIV Vif inhibition; actives 0.35% (n = 340,000); HEK293T cells, Vif self-association by quenched fluorescence, imaging, 24 h; inhibition, % at 7.49 µM; in the data active means inhibition above about 50%, passing the limit was not always enough; inconclusive means no clear call, values can overlap the other calls; inactive means below about 31%
N-glyco inh = N-linked glycosylation inhibition. AID 588692. reporter increase, % at 12.5 µM. actives 0.23% (n = 360,000). D54 ERlucT glycosylation luciferase reporter, 24 h; percent of 100 nM tunicamycin response;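 active means mean luciferase reporter signal, scaled so untreated is 0 and the glycosylation-blocking control 100, at or above a set limit in every replicate; inconclusive means mean reaches the limit but not every replicate does; inactive means mean below the limit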;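 further: luciferase carries N-glycosylation sites so blocking glycosylation raises the light; 0% = median of neutral control wells and 100% = median of 100 nM tunicamycin wells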
esBAF inh = blocks esBAF chromatin remodeling in mouse ES cells | reporter increase, % at 12.5 µM | Bmi1-luciferase knock-in reporter, 24 h; 100% = twice the neutral-well signal | actives 2% (n = 350,000); in the data active means activation above about 40%; inconclusive means no clear call, values can overlap the other calls;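 further: 0% = median of the plate's neutral control wells and 100% = double that signal; a rise in the Bmi1 reporter signal indicates esBAF inhibition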
PfHsp90 yeast 2 = inhibits growth of yeast expressing Plasmodium falciparum Hsp90; S. cerevisiae expressing PfHsp90, BacTiter-Glo ATP, 48 h; yeast lacking PDR1 and PDR3 efflux regulators; actives 0.32% (n = 310,000); inhibition, % at 9.4 µM; AID 504621;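 active means every replicate shows inhibition above about 80%, whatever the replicate mean, limit read from the data; inconclusive means mean inhibition reaches the set limit but some replicate falls short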;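 further: 0% = DMSO neutral controls and 100% = 20 µM radicicol positive controls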
Numbers without * were called inactive; ? = inconclusive; / = no result shown.

SMILES	Wnt act	MITF act	Vif imaging	N-glyco inh	esBAF inh	PfHsp90 yeast 2
Cc1ccc(-c2noc(-c3ccccc3C(=O)N3CCCC3)n2)cc1	/	6	-11	-3	38	-16
COc1ccc(CNC(=O)Cc2ccc(NC(=O)C3=C(C)OCCS3)cc2)cc1	10	8	6	14	8	3
C#CCOCCOCCOCCNc1nc(N2CCN(C(=O)CCCCCCCCCCNC(=O)[C@H]([C@@H](C)CC)n3cc(CCCCN=C(N)N)nn3)CC2)nc(N2CCN(C(=O)CCCCCCCCCCNC(=O)[C@H](CO)n3cc(CCCCCN)nn3)CC2)n1	/	-84	21	-16	0	-4
CC(=O)c1c(C)[nH]c(C(=O)Nc2cccnc2)c1C	6	-2	-5	3	10	1
O=C(CN(C(=O)c1ccccc1)C(=O)c1ccccc1)OCc1ccccc1	-4	3	77*	0	3	-31
OC[C@H]1O[C@@H](n2cnc3c(NCc4ccco4)ncnc32)[C@H](O)[C@@H]1O	-27	-65	6	23	36	-6
CC(C)Oc1cccc(-c2cc(C(=O)N3CCN(c4ncccn4)CC3)c3ccccc3n2)c1	-6	51	-13	-8	60*	-15
O=C1NN(c2ccccc2)C(=O)/C1=C/c1ccc(Sc2ccc(Cl)cc2)o1	2	-1	1	35*	2	-2
O=C(Nc1ncccc1O)c1ccc2c(c1)OCCO2	99*	21	/	3	10	-21
O=C(Nc1ccc2c(c1)OCO2)C1CC(c2ccccc2Cl)=NO1 (stereo not given)	/	44	0	1	64*	-4
CCCC(=O)Nc1ccc2nn(-c3ccc(OC)cc3)nc2c1	-1	76	-1	-4	50*	1
CC(=O)Nc1ccccc1OCc1nnc(-c2ccc(Cl)cc2)o1	1	8	-3	-1	66*	/
CCn1c(SCc2nc3ccccc3s2)nc2cc(S(=O)(=O)N3CCOCC3)ccc21	?	0	-8	-1	62*	-3
CN(C)C(=O)C[C@@H]1CC[C@@H]2[C@H](COC[C@@H](O)CN2CC2CCCCC2)O1	/	/	/	/	0	/
Oc1csc(Cc2nc(-c3ccc4ccccc4c3)cs2)n1	/	/	-17	3	69*	/
O=C(COc1ccccc1Cl)N1CCNC1=O	-3	3	6	0	-3	/
c1ccc2c(-c3ccc(OCCN4CCCCC4)cc3)c(-c3ccsc3)sc2c1	-15	20	6	-2	-5	32
O=C(Nc1ccc(Br)cn1)c1cccc(C(=O)Nc2ccc(Br)cn2)c1	-1	-17	25	1	-8	-2
O=C(Nc1ccc(N2CCCC2)cc1)c1ccc(Br)cc1	0	14	5	0	30	6
CCNC(=O)NC(=O)C(C)OC(=O)c1oc2ccc(OC)cc2c1C (stereo not given)	-6	-7	-3	1	-7	-14
O=C(NC1CCCC1)c1cc2cc(Br)ccc2o1	?	?	6	-5	69*	21
Cc1sc2c(c1C)C(=O)/C(=C\Nc1ccncc1)S(=O)(=O)N2C	44*	/	3	2	/	5
Cc1nn(CC2CC2)c(=O)n1-c1ccccc1F	0	-6	7	1	0	/
CCCc1[nH]nc2c1C(c1ccc(OC)c(Cn3nnc4ccccc43)c1)C(C#N)=C(N)O2 (stereo not given)	/	-6	4	-2	-5	9
CCC(=O)N1CCc2cc(-c3csc(NC(=O)c4ccco4)n3)ccc21	5	62	-1	-1	45*	-16
SMILES	Wnt act	MITF act	Vif imaging	N-glyco inh	esBAF inh	PfHsp90 yeast 2
Cc1cc(C)n(-c2cc(C(C)(C)C)nc3c(-c4ccc(Cl)cc4)cnn23)n1	/	29	1	-5	17	2
CCOC(=O)c1c(-c2ccc(C)cc2)csc1NC(=O)c1cc2ccccc2oc1=O	12	2	2	-1	49*	-7
Cc1cc(/C=N\NC(=O)c2cccs2)c(C)n1-c1ccc2ncccc2c1	2	72	-14	-3	72*	4
C[C@H](CO)N1C[C@H](C)[C@H](CN(C)C(=O)Cc2cccnc2)Oc2cc(C#CC3(O)CCCC3)ccc2S1(=O)=O	/	/	/	/	8	/
CCc1ccc(N2C(=O)Cc3c2nc(N)c(C#N)c3N)cc1	15	29	2	-1	53*	3
COc1ccc2cc(C3=CCCCC3)ncc2c1	42*	31	-6	-12	8	-8
O=C(c1ccc(OC2CCN(C/C=C/c3ccccc3)CC2)cc1)N1CCCC1	1	-3	/	0	/	4

Screening results: PubChem BioAssay, Broad Institute
